Assay results as given in the supplement of paper PMC9492666.
Where a name gives a salt, the structure may show the parent alone.

Tests used:
HCC1937 = assay: relative cell viability, compound alone, vs DMSO (fraction of DMSO control); higher = less growth inhibition; details: 72 h
MDA-MB-231 = assay: as above; details: 72 h
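Further: viability read out with the CCK-8 kit in 96-well plates, screening a set of 303 compounds acting on lipid metabolism targets.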

SMILES | relative cell viability (HCC1937) | relative cell viability (MDA-MB-231)
O=S(=O)(c1ccccc1)N(CC(F)(F)F)c1ccc(C(O)(C(F)(F)F)C(F)(F)F)cc1 | 0.957 | 1.23
O=C(CC(C(=O)O)c1c[nH]c2ccccc12)c1ccc(F)cc1F (stereo unspecified) [Mitochonic acid 5] | 1.26 | 1.19
N=C(N)NC(=N)NCCc1ccccc1 [Phenformin hydrochloride] | 0.76 | 0.868
COc1ccc(Nc2ccn(-c3ccccc3)n2)cc1 | 0.868 | 1
CCCCCCCCCCCCC/C=C/[C@@H](O)[C@@H](N)CO | 0.331 | 0.792
CCCCC[C@H](O)CC(=O)CCc1ccc(O)c(OC)c1 [6-Gingerol] | 0.646 | 0.862
CC1CC(OC(=O)C(O)c2ccccc2)CC(C)(C)C1 (stereo unspecified) [Cyclandelate] | 1.21 | 0.825
CC(C)(O)[C@@H]1Cc2cc3ccc(=O)oc3cc2O1 [marmesin] | 0.74 | 0.866
CCc1ccc(CCOc2ccc(CC3SC(=O)NC3=O)cc2)nc1 (stereo unspecified) [Pioglitazone] | 1.17 | 0.843
CCCCCCCCCc1ccc(B(O)O)cc1 [4-Nonylphenylboronic acid] | 1.01 | 1.08
O=C(NC1CCN(CCCCC2(C(=O)NCC(F)(F)F)c3ccccc3-c3ccccc32)CC1)c1ccccc1-c1ccc(C(F)(F)F)cc1 [Lomitapide] | 0.293 | 0.695
O=C(NN1CCCCC1)c1nn(-c2ccc(Cl)cc2Cl)c(-c2ccc(C#Cc3ccc(C(F)(F)F)cc3)s2)c1CNS(=O)(=O)N1CCCC1 | 1.01 | 0.893
O=C(OC(C(F)(F)F)C(F)(F)F)N1CCN(Cc2ccc(C(F)(F)F)cc2N2CCCC2)CC1 | 0.999 | 1.01
